# Laboratory results from the supplement of paper PMC8975748.
# Where a name gives a salt, the structure may show the parent alone.
# System: Saccharomyces cerevisiae BY4741 SeMeCo community
# Experiment: z-score of subpopulation abundance vs DMSO median, subpopulation auxotrophic for LUM; higher = larger share of this subpopulation than in DMSO controls
# Conditions: 10 µM; 24 h; SM minimal medium; subpopulation (auxotrophy): LUM
# Description: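 Fluorescent four-plasmid SeMeCo (self-establishing metabolically cooperating S. cerevisiae BY4741 community; plasmids pH-mRuby2, pL-mWasabi, pU-eCFP, pM-TagRFP657) was grown 24 h in minimal SM medium with each Selleck FDA-approved drug at 10 µM in 384-well plates. Cells were fixed and imaged by high-content confocal microscopy. For each auxotrophic subpopulation (and the prototroph), a z-score gives the deviation from the DMSO vehicle-control population median.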
row,SMILES,z-score of subpopulation abundance
1,CC[C@H]1OC(=O)C[C@@H](O)[C@H](C)[C@@H](O[C@@H]2O[C@H](C)[C@@H](O)[C@H](N(C)C)[C@H]2O)[C@@H](CCN2C[C@H](C)C[C@H](C)C2)C[C@@H](C)C(=O)/C=C/C(C)=C/[C@@H]1CO[C@@H]1O[C@H](C)[C@@H](O)[C@@H](OC)[C@H]1OC [Tilmicosin phosphate],-0.25
2,O=C1CN(/N=C/c2ccc(-c3ccc([N+](=O)[O-])cc3)o2)C(=O)N1 [Dantrolene sodium],-0.73
3,C#C[C@]1(O)CC[C@H]2[C@@H]3CCC4=CC(=O)CC[C@@H]4[C@H]3C(=C)C[C@@]21CC [Etonogestrel],-0.63
4,CN(Cc1cnc2nc(N)nc(N)c2n1)c1ccc(C(=O)N[C@@H](CCC(=O)O)C(=O)O)cc1 [Methotrexate disodium],-1.74
5,O=C(O)c1cc(O)c2c(c1)[C@H]([C@H]1c3cc(C(=O)O)cc(O)c3C(=O)c3c(O[C@@H]4O[C@H](CO)[C@@H](O)[C@H](O)[C@H]4O)cccc31)c1cccc(O[C@@H]3O[C@H](CO)[C@@H](O)[C@H](O)[C@H]3O)c1C2=O [Sennoside A],-0.81
6,CC(=O)N[C@H]1[C@H]([C@H](O)[C@H](O)CO)OC(C(=O)O)=C[C@@H]1NC(=N)N [Zanamivir],0.82
7,CCOc1cc(N)c(Cl)cc1C(=O)NCC1CN(Cc2ccc(F)cc2)CCO1 (stereo not given) [Mosapride Citrate],0.54
8,CC[C@H](C)C(=O)O[C@H]1C[C@H](O)C=C2C=C[C@H](C)[C@H](CC[C@@H](O)C[C@@H](O)CC(=O)O)[C@H]21 [Pravastatin],0.59
9,COc1ccc(-c2nc3cc(C4=NNC(=O)CC4C)ccc3[nH]2)cc1 (stereo not given) [Pimobendan],1.6
10,CCOC(=O)CCC(=O)O[C@H]1[C@H](O[C@@H]2[C@@H](C)[C@H](O[C@H]3C[C@@](C)(OC)[C@@H](O)[C@H](C)O3)[C@@H](C)C(=O)O[C@H](CC)[C@@](C)(O)[C@H](O)[C@@H](C)C(=O)[C@H](C)C[C@@]2(C)O)O[C@H](C)C[C@@H]1N(C)C [Erythromycin Ethylsuccinate],2.68
11,CO[C@@H]1[C@@H](OC(N)=O)[C@@H](O)[C@H](Oc2ccc3c(O)c(NC(=O)c4ccc(O)c(CC=C(C)C)c4)c(=O)oc3c2C)OC1(C)C [Novobiocin Sodium],1.43
12,Cc1c(C)c2c(c(C)c1O)CCC(C)(CCCC(C)CCCC(C)CCCC(C)C)O2 (stereo not given) [Vitamin E],-0.41
13,CC1=C(C(=O)O)N2C(=O)[C@@H](NC(=O)[C@H](N)C3=CCC=CC3)[C@H]2SC1 [Cefradine],-0.81
14,O=C1c2cccc3c2[C@H](CCC3)CN1[C@@H]1CN2CCC1CC2 [Palonosetron HCl],-0.02
15,CN1CCN2c3ncccc3Cc3ccccc3C2C1 (stereo not given) [Mirtazapine],-0.74
16,NCC[C@H](O)C(=O)N[C@@H]1C[C@H](N)[C@@H](O[C@H]2O[C@H](CN)[C@@H](O)[C@H](O)[C@H]2O)[C@H](O)[C@H]1O[C@H]1O[C@H](CO)[C@@H](O)[C@H](N)[C@H]1O [Amikacin disulfate],-0.03
17,CC[C@H]1OC(=O)C[C@@H](O)[C@H](C)[C@@H](O[C@@H]2O[C@H](C)[C@@H](O[C@H]3C[C@@](C)(O)[C@@H](O)[C@H](C)O3)[C@H](N(C)C)[C@H]2O)[C@@H](CC=O)C[C@@H](C)C(=O)/C=C/C(C)=C/[C@@H]1CO[C@@H]1O[C@H](C)[C@@H](O)[C@@H](OC)[C@H]1OC [Tylosin],1.17
18,CC[C@H](C)C(=O)O[C@H]1C[C@H](O)C=C2C=C[C@H](C)[C@H](CC[C@@H](O)C[C@@H](O)CC(=O)O)[C@H]21 [Pravastatin sodium],0.57
19,CCn1cc(C(=O)O)c(=O)c2cc(F)c(N3CCNCC3)nc21 [Enoxacin],0.62
20,CC[C@@H]1/C=C(\C)C[C@H](C)C[C@H](OC)[C@H]2O[C@@](O)(C(=O)C(=O)N3CCCC[C@H]3C(=O)O[C@H](/C(C)=C/[C@@H]3CC[C@@H](O)[C@H](OC)C3)[C@H](C)[C@@H](O)CC1=O)[C@H](C)C[C@@H]2OC [Ascomycin (FK520)],2.23

row,SMILES,z-score of subpopulation abundance
1,COC(=O)Nc1nc2cc(Sc3ccccc3)ccc2[nH]1 [Fenbendazole],0.53
2,C#CCC(Cc1cnc2nc(N)nc(N)c2n1)c1ccc(C(=O)N[C@@H](CCC(=O)O)C(=O)O)cc1 (stereo not given in full) [Pralatrexate],-1.33
3,CC[C@H]1OC(=O)C[C@@H](O)[C@H](C)[C@@H](O[C@@H]2O[C@H](C)[C@@H](O)[C@H](N(C)C)[C@H]2O)[C@@H](CCN2C[C@H](C)C[C@H](C)C2)C[C@@H](C)C(=O)/C=C/C(C)=C/[C@@H]1CO[C@@H]1O[C@H](C)[C@@H](O)[C@@H](OC)[C@H]1OC [Tilmicosin],1.68
4,CCCN(CCC)CCc1cccc2c1CC(=O)N2 [Ropinirole HCl],1.74
5,CN(Cc1ccc(C(C)(C)C)cc1)Cc1cccc2ccccc12 [Butenafine HCl],-0.75
6,NCC[C@H](O)C(=O)N[C@@H]1C[C@H](N)[C@@H](O[C@H]2O[C@H](CN)[C@@H](O)[C@H](O)[C@H]2O)[C@H](O)[C@H]1O[C@H]1O[C@H](CO)[C@@H](O)[C@H](N)[C@H]1O [Amikacin hydrate],-0.58
7,CC1(C)[C@H](C(=O)O)N2C(=O)C[C@H]2S1(=O)=O [Sulbactam sodium],0.21
8,O=C(O)c1ccccc1C(=O)Nc1ccc(S(=O)(=O)Nc2nccs2)cc1 [Phthalylsulfathiazole],-0.13
9,NC[C@H]1O[C@H](O[C@H]2[C@H](O[C@@H]3O[C@H](CO)[C@@H](O)[C@H]3O)[C@@H](O)[C@H](N)C[C@@H]2N)[C@H](N)[C@@H](O)[C@@H]1O [Ribostamycin Sulfate],-0.84
10,Cc1ncc([N+](=O)[O-])n1CCO [Metronidazole],-0.37
11,COCCCN1CCC(NC(=O)c2cc(Cl)c(N)c3c2OCC3)CC1 [Prucalopride],-0.29
12,O=c1ccc2cc(O)c(O)cc2o1 [Esculetin],-3.61
13,O=C1C(CC[S+]([O-])c2ccccc2)C(=O)N(c2ccccc2)N1c1ccccc1 (racemic) [(+/-)-Sulfinpyrazone],0.05
14,O=C(CCCN1CCN(c2ccccn2)CC1)c1ccc(F)cc1 [Azaperone],0.38
15,CC1(C)S[C@@H]2[C@H](NC(=O)[C@H](NC(=O)N3CCN(S(C)(=O)=O)C3=O)c3ccccc3)C(=O)N2[C@H]1C(=O)O [Mezlocillin Sodium],-0.16
16,Clc1ccc(CSC(Cn2ccnc2)c2ccc(Cl)cc2Cl)cc1 (stereo not given) [Sulconazole Nitrate],0.84
17,Cn1nnc(-c2ccc(-c3ccc(N4C[C@H](COP(=O)(O)O)OC4=O)cc3F)cn2)n1 [Tedizolid Phosphate],-1.05
18,NC[C@@H]1O[C@H](O[C@H]2[C@@H](O)[C@H](O[C@@H]3[C@@H](O)[C@H](N)C[C@H](N)[C@H]3O[C@H]3O[C@H](CN)[C@@H](O)[C@H](O)[C@H]3N)O[C@@H]2CO)[C@H](N)[C@@H](O)[C@@H]1O [Neomycin sulfate],-0.31
19,Cc1c(Cl)cccc1Nc1ccccc1C(=O)O [Tolfenamic Acid],-1.95
20,CN(C)CCCN1c2ccccc2CCc2ccc(Cl)cc21 [Clomipramine HCl],1.56
